Screens (PubChem BioAssay)
Nrf2 activator – activates Nrf2 signaling; AREc32 ARE-luciferase reporter (MCF7-derived line), luminescence, 24 h; actives 0.31% (n = 410,000); Potency, µM (titrated, usually from 46.1 µM), most hits filed as activators; also: nearly all actives have a fitted effect of over 65% in size
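For detection, Steady-Glo was added and plates sat 30 min at RT; before that, AREc32_Fluc cells grown overnight in OPTI-MEM/5% FBS had been treated with 23 nL compound for 24 hr at 37 deg C.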
IDH1 R132H inh – blocks human mutant IDH1 R132H enzyme. IDH1-R132H enzyme, NADPH consumption, diaphorase/resazurin fluorescence. Potency, µM (top dose mostly 76.6 µM), hits mostly inhibitors. actives 0.093% (n = 390,000); also: nearly all actives have a fitted effect of over 65% in size
Target sequence (O75874 whole entry R132H, stated change not applied): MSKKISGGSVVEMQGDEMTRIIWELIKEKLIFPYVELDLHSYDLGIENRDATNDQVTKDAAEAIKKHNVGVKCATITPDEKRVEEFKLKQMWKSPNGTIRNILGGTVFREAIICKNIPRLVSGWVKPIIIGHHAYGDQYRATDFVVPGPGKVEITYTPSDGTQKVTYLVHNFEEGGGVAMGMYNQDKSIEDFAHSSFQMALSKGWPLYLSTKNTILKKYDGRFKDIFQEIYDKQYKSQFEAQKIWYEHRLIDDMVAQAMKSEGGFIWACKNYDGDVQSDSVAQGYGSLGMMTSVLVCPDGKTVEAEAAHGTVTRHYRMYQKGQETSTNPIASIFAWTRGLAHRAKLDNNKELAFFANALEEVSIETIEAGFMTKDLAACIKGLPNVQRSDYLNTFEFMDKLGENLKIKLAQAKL
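IDH1-R132H (0.5 ug/mL) preincubated 30 min with compound, then NADPH (0.016 mM) and alpha-KG (2 mM) added; 80 min at RT, pH 7.5. Remaining NADPH coupled via diaphorase/resazurin to fluorescence (540/590 nm); concentration-response curves normalized to no-enzyme control.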
LDHA inh – blocks human lactate dehydrogenase A | P00338 | purified LDHA, NADH/diaphorase-resazurin fluorescence; hits give low values | activity change, % (values are at about 110 or 230 µM) | actives 0.15% (n = 480,000) | AID 1347041; in the data active = activity change below about -30%; inconclusive = mostly about -25% to -30%
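LDH5 2 nM; NADH 0.06 mM, pyruvate 0.2 mM; 200 mM Tris pH 7.4, EDTA, Tween-20; 5 min RT. Detection: diaphorase 0.133 mg/mL + resazurin 37 µM, fluorescence ex540/em590 at 0 and 20 min; normalized to enzyme-free and DMSO wells.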
A549 tox – kills or reduces viability of A549 cells in Nrf2 counter-screen; A549 ARE-Fluc cells, CellTiter-Fluor viability, 18-24 h; Potency, µM (doses to about 46 µM), actives largely listed as inhibitors; actives 0.16% (n = 390,000)
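Cytotoxicity counterscreen: CellTiter-Fluor fluorescence was measured in A549 ARE_Fluc cells after 18-24 h of compound exposure in a concentration series. The subsequent BugLite luminescent read reports ARE-luciferase activity.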
12-LOX inh – ALOX12 (human) lipoxygenase inhibition | P18054 | purified 12hLO, xylenol orange hydroperoxide absorbance | Potency, µM (doses to about 108 µM), most hits filed as inhibitors | actives 1.1% (n = 580,000) | AID 1671190
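Hydroperoxide product was detected by ferrous iron/xylenol orange as the 573 to 405 nm absorbance ratio. Arachidonic acid at 40 uM (final) was turned over for 30 min at room temperature by 150 nM human 12hLO, pH 7.0 Hepes buffer, after 15 min compound preincubation.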
Nrf2 inh – inhibitors of Nrf2 signaling | A549 ARE-Fluc reporter, luciferase luminescence, 18-24 h | Potency, µM (series often up to 46 µM), most hits filed as inhibitors | actives 2.1% (n = 360,000); also: nearly all actives have a fitted effect of over 60% in size
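Concentration-response testing used A549 ARE_Fluc cells at 5000 cells/well. Following an 18-24 h compound incubation, viability was read by fluorescence (Ex 405/Em 525) and luciferase output by luminescence.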
IDH1 autofl – counter-screen for mutant IDH1 inhibitors: fluorescence interference; shares compounds with IDH1 R132H inh; Resorufin detection reagent fluorescence interference, cell-free; inhibition of signal, % at 51.2 µM; 750 tested, under 10 active; AID 623980
WT IDH1 inh – wild-type IDH1 (human) inhibition counterscreen; shares compounds with IDH1 R132H inh; WT IDH1 enzyme, NADPH diaphorase/resazurin fluorescence; Potency, µM (series often up to 115 µM), most hits filed as inhibitors; actives 9% (n = 750); also: nearly all actives have a fitted effect of over 55% in size
Target sequence (O75874 whole entry, looked up): as the sequence (O75874 whole entry R132H, stated change not applied) above, with H132R counted along it
mIDH1 confirm – confirmation of human mutant IDH1 inhibitors; shares compounds with IDH1 R132H inh; Potency, µM (top dose mostly 76.6 µM), usual class: inhibitors; IDH1 R132H enzyme, NADPH diaphorase/resazurin fluorescence; actives 83% (n = 750); AID 624002; also: nearly all actives have a fitted effect of over 50% in size
A number is an active result; . = inactive; ? = inconclusive; / = no result shown. Shown are actives, neighbours in structure and some others; about 2.7% of the full set was active somewhere. Unless noted, calls follow the shape of the dose curve; as a rule, active = well fitted curve in the direction sought with a large enough effect; inconclusive = small, poorly fitted or top-dose-only effect, or another doubt; inactive = no such curve, though single readings can be large; an effect the other way counts as inactive or inconclusive.

SMILES	Nrf2 activator	IDH1 R132H inh	LDHA inh	A549 tox	12-LOX inh	Nrf2 inh	IDH1 autofl	WT IDH1 inh	mIDH1 confirm
COc1cc(C2c3c(-c4cc(Cl)c(C)cc4O)n[nH]c3C(=O)N2Cc2cccnc2)ccc1O (centres undefined)	.	?	.	.	.	.	.	.	45µM
c1ccc(-c2cc(-c3nnc4n3N=C(c3ccc5ccccc5c3)CS4)[nH]n2)cc1	.	12µM	.	?	.	?	.	.	7.1µM
Cc1c(C)c2c(OCC(=O)O)cc3c(c2oc1=O)CCC(C)(C)O3	.	?	.	.	.	.	.	?	18µM
CCOC(=O)C1=C(c2ccccc2)NC(SCC)=C(C#N)C1c1cccnc1 (centres undefined)	.	?	.	.	.	/	.	.	15.8µM
CC1=NNC(=O)C1CC(=O)N/N=C/C(Br)=C/c1ccccc1 (centres undefined)	?	.	.	.	.	.	/	/	/
COc1ccccc1/C=N/OCc1ccccc1C#N	/	/	.	/	.	/	/	/	/
Cn1c2ccccc2c2ccc3c(c21)C(=O)C=CC3=O	.	23.3µM	.	.	?	.	.	.	10µM
CC(=O)Oc1ccc(C(=O)[C@H]2[C@H]3C(=O)N(c4ccc(C)cc4C)C(=O)[C@H]3[C@@H]3C=CC=NN32)cc1	.	41µM	.	.	?	.	.	.	28µM
COc1ccc(S(=O)(=O)Oc2ccc3c(c2)O/C(=C\c2ccc(C)cc2)C3=O)cc1	/	/	.	/	.	/	/	/	/
CN(CCc1ccccn1)C(=O)CCC[C@@H]1[C@H]2CCCN3CCC[C@@H](CN1Cc1cccnc1)[C@@H]23	/	/	/	/	.	/	/	/	/
Cc1ccc2oc(=O)c(S(=O)(=O)c3ccc(F)cc3)cc2c1	?	.	.	.	.	.	/	/	/
COc1ccccc1N=Nc1ccc(O)c2ncccc12	?	.	.	.	?	.	/	/	/
CN1CC(c2ccccn2)C2(SC(=S)N(Cc3ccccc3)C2=O)C12C(=O)Nc1ccccc12 (centres undefined)	.	?	.	.	.	23µM	.	.	20µM
Cc1ccc(C(C(=O)NC2CCCCC2)N(Cc2ccccc2)C(=O)Cc2c[nH]c3ccccc23)o1 (centres undefined)	.	?	.	?	.	?	.	.	?
FC(F)Oc1ccc(NC(=S)NCc2ccccc2)cc1	.	.	.	.	?	.	/	/	/
COC(=O)/C(C#N)=C/c1c(N2CCN(c3ccccc3)CC2)nc2ccccn2c1=O	.	.	.	.	/	.	/	/	/
Cc1ccc(C2c3c(-c4ccccc4O)n[nH]c3C(=O)N2Cc2ccncc2)cc1 (centres undefined)	.	?	.	.	.	.	.	.	35µM
COc1ccc(NC(=O)c2csc(Cc3ccc(Cl)cc3)n2)cc1	.	.	.	.	?	.	/	/	/
CCN(CC)c1ccc(-c2nn3c(-c4n[nH]c5c4CCC5)nnc3s2)cc1	.	?	.	?	.	/	.	.	40µM
Cc1cc(OCC(=O)OCC(=O)c2ccc3c(c2)CCC3)ccc1Cl	/	/	.	/	.	/	/	/	/
COc1ccc2c(c1)cc(C(=O)Nc1ccccc1Cl)n2C	/	/	.	/	.	/	/	/	/
CC(C)(C)SCC(=O)Nc1ccc2c(c1)CCC2	/	/	.	/	.	/	/	/	/
Cc1cccc(-c2c3c(=O)n(C)c(=O)n(C)c3cn2-c2cc(N)c(Cl)cc2Cl)c1	.	35µM	.	.	.	?	.	.	?
CC(CN1CCOCC1)OC(=O)c1cccc(F)c1 (centres undefined)	/	/	.	/	.	/	/	/	/
CCC/C(=N\NC(=O)C(O)(c1ccc(C)cc1)c1ccc(C)cc1)c1ccccc1	/	/	.	/	?	/	/	/	/
SMILES	Nrf2 activator	IDH1 R132H inh	LDHA inh	A549 tox	12-LOX inh	Nrf2 inh	IDH1 autofl	WT IDH1 inh	mIDH1 confirm
CCc1cc(C(=O)c2ccc(OC)cc2)c(NC(=O)CN2CCCC2)s1	.	46µM	.	.	.	.	.	.	16µM
Cc1cccc(-n2c(SCC(=O)Nc3ccccc3Cl)nc3n[nH]c(C)c3c2=N)c1	.	?	.	.	.	/	.	.	25µM
Cc1ccc2c(c1)c1ccc3c(c1n2C)C(=O)C=CC3=O	.	41.4µM	.	?	1.12µM	.	.	.	22.4µM
CCc1ccc(C2c3c(-c4cc(C)ccc4O)n[nH]c3C(=O)N2Cc2cccnc2)cc1 (centres undefined)	.	28µM	.	.	?	.	.	.	16µM
CCOC(=O)N1CCN(Cc2nc(N)nc(Nc3ccc(Oc4ccccc4)cc3)n2)CC1	.	52µM	.	.	.	/	.	.	?
COc1cccc(CN2C(=O)C3(SCC(=O)N3c3ccc(F)cc3)c3ccccc32)c1 (centres undefined)	.	.	.	.	.	?	/	/	/
COc1ccc(N=c2ssnc2Cl)cc1	.	.	.	.	/	.	/	/	/
COc1ccc(N2C(=O)CCSC23C(=O)N(Cc2ccc(F)cc2)c2ccccc23)cc1Cl (centres undefined)	.	?	.	.	.	.	.	.	32µM
O=C(NCc1cccnc1)c1ccc(COc2ccccc2Br)cc1	.	.	.	.	.	?	/	/	/
FC(F)(F)c1cccc(N/N=C/c2cccc(Br)c2)c1	/	/	.	/	.	/	/	/	/
CCc1cccc(CC)c1-n1c(SCC(=O)N2CCc3ccccc3C2)nnc1-c1cccnc1	.	52µM	.	.	?	?	.	.	14µM
Cc1ccc(Nc2nc(C)c(C(=O)Nc3ccccc3)s2)cc1	/	/	.	/	?	/	/	/	/
Cc1cc(C)cc(N(C(=O)Cc2cccs2)C(C(=O)NC2CCCCC2)c2ccccn2)c1 (centres undefined)	.	?	.	.	.	.	.	.	14µM
Cc1ccccc1-c1nc(C#N)c(NCC(C)C)o1	/	/	.	/	?	/	/	/	/
O=C(Nc1ccc(Cl)cc1)C(Cl)C(=O)c1ccccc1 (centres undefined)	?	.	.	.	?	.	/	/	/
